# Laboratory results reported in PubChem BioAssay AID1259398 (Fisher Drug Discovery Resource Center, 2018).
# “And” between values parts separate entries of the source, which are not always exact repeats. Identical values can stand only once. The whole screen tested about 290,000 compounds, of which about 230 (0.079%) were called active. Cut-off read from the data, not from the text of the source: active = inhibition above about 40%; inactive = the rest. The entries come from a sample that favours actives as a whole. Where a structure was tested more than once in an assay, its records may differ in their call.
# Target: Cyclic GMP-AMP synthase (Homo sapiens) (UniProt Q8N884)
# Sequence (Q8N884 whole entry, looked up): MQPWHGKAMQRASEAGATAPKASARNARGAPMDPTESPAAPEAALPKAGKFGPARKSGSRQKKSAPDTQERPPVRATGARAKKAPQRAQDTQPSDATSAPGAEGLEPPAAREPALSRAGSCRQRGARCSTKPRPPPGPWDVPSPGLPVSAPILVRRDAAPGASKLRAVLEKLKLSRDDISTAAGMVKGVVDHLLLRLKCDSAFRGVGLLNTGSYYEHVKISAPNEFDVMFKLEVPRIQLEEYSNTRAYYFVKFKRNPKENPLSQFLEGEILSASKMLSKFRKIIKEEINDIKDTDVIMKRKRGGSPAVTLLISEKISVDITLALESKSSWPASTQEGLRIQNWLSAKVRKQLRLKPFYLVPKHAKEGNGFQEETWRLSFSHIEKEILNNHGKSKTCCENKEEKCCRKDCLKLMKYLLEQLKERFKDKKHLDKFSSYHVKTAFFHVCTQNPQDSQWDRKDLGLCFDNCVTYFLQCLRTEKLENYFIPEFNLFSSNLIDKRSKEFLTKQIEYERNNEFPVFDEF
# Assay: Primary biochemical luminescence assay for human cyclic GMP-AMP synthase inhibitors (AID 1259398);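 note: 0% = vehicle reaction and 100% = reaction without DNA for no activity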
# Conditions: recombinant h-cGAS, ATP depletion, Kinase-Glo luminescence; at 12.5 µM; stronger effect = higher value
row,SMILES,inhibition
1,O=[N+]([O-])c1cc(S(=O)(=O)C(F)(F)F)ccc1Oc1ccc2oc3c(c2c1)CCCC3,50.2% (active)
2,CCn1ncc(C(=O)N2CC[C@@H]3CN(S(C)(=O)=O)[C@@H]3C2)c1C,-7.55% (inactive)
3,Cc1[nH]c(/C=C2\C(=O)Nc3ccc(S(=O)(=O)Cc4c(Cl)cccc4Cl)cc32)c(C)c1C(=O)N1CCC[C@@H]1CN1CCCC1,63.1% (active)
4,N#CC1C(=N)C(C#N)(C#N)C(c2ccco2)C2CCCC=C12 (configuration not stated),-7.43% (inactive)
5,COc1ccc(NS(=O)(=O)c2cc(C(=O)Nc3ccc(C)cc3)ccc2C)cc1,-2.65% (inactive)
6,CC(C)(CCl)C(=O)N1CCN(c2ncnc3c2nnn3-c2cccc(F)c2)CC1,-5.18% (inactive)
7,CC(C)CNC(=O)c1c(O)nc2sccn2c1=O,-9.43% (inactive)
8,O=C(Nc1nnc(-c2ccc(Cl)cc2)s1)C1CCCN1S(=O)(=O)c1ccc(F)cc1 (configuration not stated),-2.72% (inactive)
9,N#CC(=C1NS(=O)(=O)c2ccccc21)c1nc2ccccc2n1Cc1ccccc1,-6.01% (inactive)
10,CC(=O)CC1(O)C(=O)Nc2ccc(I)cc21 (configuration not stated),2.23% (inactive)
11,Cc1ncc(CN(C)CC2CCN(c3ccccc3)C2)[nH]1 (configuration not stated),-4.21% (inactive)
12,Cc1ccc(CN(Cc2nc3cc(C)ccc3o2)C(=O)CC(C)C)cc1,-3.11% (inactive)
13,O=S1(=O)N=C(Nc2ccccc2Cl)c2ccccc21,-4.92% (inactive)
14,NS(=O)(=O)c1ccc(CNc2ccc3ncc(-c4ccc(Oc5ccccc5)cc4)n3n2)cc1,-8.75% (inactive)
15,CC1CCCN(c2nn3c(C(=O)NCCN4CCCCCC4)cc(=O)nc3s2)C1 (configuration not stated),-1.82% (inactive)
16,COCCN(CCC(=O)N1CCC(Cc2ccccc2)CC1)c1nc(Cc2cccc(OC)c2)ns1,-5.55% (inactive)
17,Cc1ccc(S(=O)(=O)Oc2c(CO)cc(C)cc2CO)cc1,-8.05% (inactive)
18,Cc1cc(=O)n(-c2ccc(S(=O)(=O)O)cc2C)[nH]1,-8.43% (inactive)
19,Clc1ccccc1Cn1ncc2c(N3CCN(CCOc4cccc5ccccc45)CC3)ncnc21,-10.9% (inactive)
20,Cc1n[nH]c(=O)c2c(NC(=O)CSc3nnc(C)n3C3CC3)oc(C)c12,-6.69% (inactive)
21,CC1(C(=O)NCc2cccs2)CCN1Cc1ccc2c(c1)OCCO2 (configuration not stated),-11% (inactive)
22,CCOc1ccc(N2CCN(C(=O)CCc3ccccc3)C(C)C2=O)cc1 (configuration not stated),-2.37% (inactive)

row,SMILES,inhibition
1,O=C(O)CCCc1ccc(Br)s1,74.1% (active)
2,Cc1sc2ncn(CC(=O)O)c(=O)c2c1C,-2.86% (inactive)
3,C=CCN(Cc1ccccc1OC)C(=O)c1ccc(NC(C)=O)cc1,0.115% (inactive)
4,Cc1nn(C)c(C)c1CN(C(=O)C1CC(=O)N(CC(C)C)C1)C1CC1 (configuration not stated),-3.8% (inactive)
5,CC(C)Nc1ccc(C(=O)N[C@H](C)C(C)(C)C)cn1,-9.34% (inactive)
6,CN1C(=O)[C@]2(C)[C@H](c3ccccc31)[C@@H](C(N)=O)CN2C(=O)CC(C)(C)C,-2.6% (inactive)
7,CCC(CO)N(Cc1ccc(F)cc1)Cc1c(C)nn(C)c1Cl (configuration not stated),-10.3% (inactive)
8,O=C(NC1CCC1)c1ccc(-c2cc(-c3cccc(C(F)(F)F)c3)n[nH]2)cc1,-8.56% (inactive)
9,CCCc1nnc2sc(Cc3csc(C)n3)nn12,-7.66% (inactive)
10,C=CCCC(O)CN(Cc1c(CC)nn(-c2ccccc2)c1Oc1cccc(OC)c1)CC1CC1 (configuration not stated),-5.62% (inactive)
11,COc1cccc(-c2nc(OCc3ccc(F)cc3)nn2-c2cccc(NC(=O)C3CCC3)c2)c1,-6.9% (inactive)
12,COCC(=O)Nc1ccccc1C(=O)N1CC(C)CC(C)C1 (configuration not stated),-11.9% (inactive)
13,COc1cc(C(=O)n2nc(C)c(Sc3ccccc3[N+](=O)[O-])c2C)cc(OC)c1OC,-6.71% (inactive)
14,CC(C)CN(CC(C)C)C(=O)c1cccnc1Nc1cccc(C(F)(F)F)c1,-2.78% (inactive)
15,CC(=O)N1CCN(C(=O)COC(=O)c2ccc3ccccc3c2O)CC1,-3.7% (inactive)
16,CS(=O)(=O)c1ccc(Oc2ccc3sc(=O)oc3c2)c([N+](=O)[O-])c1,-8.14% (inactive)
17,COc1ccc(CCN(Cc2ccc(C)s2)C(=O)CN(CC2CCCO2)S(=O)(=O)c2c(C)cc(C)cc2C)cc1OC (configuration not stated),-7.86% (inactive)
18,CCC1CSC(=Nc2ccc(Cl)cc2)N1C(=O)c1ccc(C)nc1 (configuration not stated),-0.466% (inactive)
19,COCCNC(=O)c1ccc(CSc2nnc(Cc3ccccc3)n2-c2ccc(OC)cc2)cc1,5.06% (inactive)
20,Cc1nn(C)c2ncc(C(=O)NCCn3cnnc3C(C)C)cc12,1.28% (inactive)
21,CCOC(=O)C1(C)CCCN1C(=O)c1cc(C)on1 (configuration not stated),-5.23% (inactive)
22,Cn1c(=O)[nH]c(=O)c2c1nc(N1CCN(Cc3ccccc3)CC1)n2Cc1cccc(Cl)c1,-7.67% (inactive)

row,SMILES,inhibition
1,Cc1c(C(=O)N2CCc3[nH]nc(-c4ccccc4)c3C2)[nH]c2c(F)cccc12,-6.74% (inactive)
2,Cc1csc(=O)n1CCC(=O)Nc1ccc(S(=O)(=O)N(C)C(C)C)cc1,7.25% (inactive)
3,C=CCn1c(SCC(=O)c2cc(C)n(Cc3ccco3)c2C)nc2sc(C)c(C)c2c1=O,-4.88% (inactive)
4,CCCCCN(CC(=O)N(CCCC)Cc1cccn1Cc1ccc(Br)cc1)C(=O)c1ccc2c(c1)OCO2,-1.37% (inactive)
5,CC(C)(CNC(=O)c1cc2cccc(F)c2o1)C1CCCCO1 (configuration not stated),-5.71% (inactive)
6,N#CC1C(=N)SC(=N)C(C#N)C1c1cccc(O)c1 (configuration not stated),65.3% (active)
7,C(=C\c1ccccc1)/CSc1nnc2c(n1)[nH]c1ccccc12,-6.1% (inactive)
8,Cc1ccc(-c2cc(C(=O)O)[nH]n2)c(C)c1,-5.69% (inactive)
9,COc1cccc(-c2nn(Cc3ccccc3)c(=O)c3nc(C)sc23)c1,-0.0493% (inactive)
10,CCN1CCN(c2ccccc2NS(=O)(=O)c2cc(Br)ccc2OC)CC1,-2.43% (inactive)
11,CC(CN1CCOCC1)NC(=O)N1CCCc2cc(F)c(F)cc21 (configuration not stated),-4.63% (inactive)
12,Cc1cccc(S(=O)(=O)N2CCN(c3cc(-n4ccnc4)nc(C)n3)CC2)c1,-1.12% (inactive)
13,CCc1[nH]n(-c2ccc(Cl)c(Cl)c2)c(=O)c1C1=C([n+]2cccc(C)c2)C(=O)N(CC(C)C)C1=O,-10.4% (inactive)
14,CC(=O)Nc1ccccc1OS(=O)(=O)c1ccc(Br)cc1,0.158% (inactive) and 5.4% (inactive)
15,Cc1ccc(CSc2nc(=O)n(CCO)c3c2CCC3)cc1,-6.25% (inactive)
16,CS(=O)(=O)c1cccc2sc(Cl)nc12,-7.81% (inactive)
17,Cc1cc(C(=O)N2CCC(N(C)C)C2)ccc1NC(=O)c1ccco1 (configuration not stated),-11.4% (inactive)
18,COCc1c(Br)c(C)nc(OCC(=O)N/N=C\c2cc(I)c(OCc3ccccc3Cl)c(OC)c2)c1C#N,-3.7% (inactive)
19,COc1cn(CC(=O)NCc2ccc3c(c2)OCO3)c(CSc2ncccn2)cc1=O,-5.34% (inactive)
20,O=C(NCCc1ccco1)c1ccc2c(c1)OCO2,1.62% (inactive)
21,COc1cccc(CN2CCCN(c3nc(Cc4ccccc4)nc4c3c(C)nn4-c3ccc(F)cc3)CC2)c1,-3.74% (inactive)
22,CCOC(=NCc1ccccc1)NC(=O)c1cccc(C(F)(F)F)c1,-4.46% (inactive)

row,SMILES,inhibition
1,O=C1NC(C(=O)N2Cc3cnc(-c4ccccc4)nc3C2)CO1 (configuration not stated),-0.988% (inactive)
2,N#Cc1cccc(NC(=O)CN(Cc2ccco2)Cc2cccs2)c1,-0.473% (inactive)
3,Oc1c(Cl)cc(Cl)c(Cl)c1Cc1c(O)c(Cl)cc(Cl)c1Cl,84.9% (active) and 0.133% (inactive)
4,CCOC(=O)C1CCCN(Cn2c(=O)c3ccccc3n3nc(C)cc23)C1 (configuration not stated),-0.416% (inactive)
5,CC(=O)CC1C(CC(=O)O)C1(C)C (configuration not stated),-5.25% (inactive)
6,COc1ccc(-c2nnc(SCC(=O)N/N=C\c3ccccn3)n2-c2ccccc2)cc1OC,1.79% (inactive)
7,Cc1cc(C(=O)O)ccc1S(=O)(=O)N(C)c1cc(F)ccc1F,-8.29% (inactive)
8,CCCCC(=O)N(C)c1c(C)nc2ccc(C(=O)NCCCN3CCCC3=O)cn12,-4.09% (inactive)
9,Cc1ccc(CN(CCc2c[nH]c3ccccc23)C(=O)CN(C(=O)c2ccc([N+](=O)[O-])cc2)C(C)C)cc1,-6.46% (inactive)
10,O=C1c2cccc3cccc(c23)C(=O)N1CCCCCc1n[nH]c(=S)o1,-2.3% (inactive)
11,Nc1cc(-c2cccc(C(F)(F)F)c2)nn1-c1ccc(C(=O)NCc2ccc3c(c2)OCO3)cc1,-5.72% (inactive)
12,CC(C(=O)N1CCCCCC1)N1CCCC(C(=O)Nc2ccccc2)C1 (configuration not stated),-13.6% (inactive)
13,CCOC(=O)c1ccc(NC(=O)Cn2c(-c3nnc(C(C)C)o3)cc3ccccc32)cc1,-1.71% (inactive)
14,O=C(c1cc(Cl)c2nc3ccccn3c(=O)c2c1)c1cc(F)ccc1O,-5.02% (inactive)
15,O=C(CCCOc1cccc(Cl)c1Cl)N1CCN(C2CCOC2)CC1 (configuration not stated),-4.45% (inactive)
16,Cc1ccc(S(=O)(=O)NCc2ccc3c(c2)OCO3)c(C)c1C,-9.87% (inactive)
17,O=C(c1cn[nH]c1-c1ccc(F)cc1)N1CCN(S(=O)(=O)c2ccccc2)CC1,-8.02% (inactive)
18,COc1ccc2cnn(-c3cccc(Cl)c3)c(=O)c2c1OC,-0.243% (inactive)
19,CS(=O)(=O)N1CCCC(NCc2ccc(-c3ccc(C(F)(F)F)cc3)o2)C1 (configuration not stated),-7.61% (inactive)
20,CCc1c(C(=O)N2CCCC2)c(CC(C)C)nn1-c1ccc(Cl)cc1,-4.87% (inactive)
21,Cc1cccc(C2SCC(=O)N2CC(=O)NCc2ccncc2)c1 (configuration not stated),-4.08% (inactive)
